Measurements: PMC11102866, “Nucleosome-bound NR5A2 structure reveals pioneer factor mechanism by DNA minor groove anchor competition”

Legend:
[1] = target: NR5A2 wild type;histone octamer (Homo sapiens;, UniProt O00482;C0HKE1;Q6ZWY9;P84244;P62806 1-541;2-130;2-126;2-136;2-103, |); experiment: SeEN-seq (EMSA of nucleosome library followed by sequencing); 0.8 uM human NR5A2; 20 mM Tris-HCl pH 7.5, 120 mM NaCl, 1 mM MgCl2, 10 uM ZnCl2, 1 mM DTT, 100 ug/ml BSA, room temperature, 30 min; 0.1 uM nucleosome library; high values mean tight binding
[2] = target: mouse Nr5a2 wild type;histone octamer (Mus musculus;, UniProt P45448;C0HKE1;Q6ZWY9;P84244;P62806 1-560;2-130;2-126;2-136;2-103, |); experiment: SeEN-seq (EMSA of nucleosome library followed by sequencing); 1.2 uM mouse Nr5a2; 20 mM Tris-HCl pH 7.5, 120 mM NaCl, 1 mM MgCl2, 10 uM ZnCl2, 1 mM DTT, 100 ug/ml BSA, room temperature, 30 min; 0.1 uM nucleosome library; high values mean tight binding

Binder	binding signal [1]	binding signal [2]
102 (nucleosome, reconstituted with mouse histones H2A, H2B, H3.3 and H4) DNA 1: ATCCTGGAGAATCCCGGTGCCGAGGCCGCTCAATTGGTCGTAGACAGCTCTAGCACCGCTTAAACGCACGTACGCGCTGTCCCCCGCGTTTTAACCGCCAAGGGTCAAGGCCACTAGTCTCCAGGCACGTGTCAGATATATACATCCTGTGAT DNA 2: ATCACAGGATGTATATATCTGACACGTGCCTGGAGACTAGTGGCCTTGACCCTTGGCGGTTAAAACGCGGGGGACAGCGCGTACGTGCGTTTAAGCGGTGCTAGAGCTGTCTACGACCAATTGAGCGGCCTCGGCACCGGGATTCTCCAGGAT	0.685 log2 enrichment (bound/unbound, relative to Widom 601)	0.658 log2 enrichment (bound/unbound, relative to Widom 601)
105 (nucleosome, reconstituted with mouse histones H2A, H2B, H3.3 and H4) DNA 1: ATCCTGGAGAATCCCGGTGCCGAGGCCGCTCAATTGGTCGTAGACAGCTCTAGCACCGCTTAAACGCACGTACGCGCTGTCCCCCGCGTTTTAACCGCCAAGGGGATTCAAGGCCAGTCTCCAGGCACGTGTCAGATATATACATCCTGTGAT DNA 2: ATCACAGGATGTATATATCTGACACGTGCCTGGAGACTGGCCTTGAATCCCCTTGGCGGTTAAAACGCGGGGGACAGCGCGTACGTGCGTTTAAGCGGTGCTAGAGCTGTCTACGACCAATTGAGCGGCCTCGGCACCGGGATTCTCCAGGAT	1.55 log2 enrichment (bound/unbound, relative to Widom 601)	1.09 log2 enrichment (bound/unbound, relative to Widom 601)
103 (nucleosome, reconstituted with mouse histones H2A, H2B, H3.3 and H4) DNA 1: ATCCTGGAGAATCCCGGTGCCGAGGCCGCTCAATTGGTCGTAGACAGCTCTAGCACCGCTTAAACGCACGTACGCGCTGTCCCCCGCGTTTTAACCGCCAAGGGGTCAAGGCCATAGTCTCCAGGCACGTGTCAGATATATACATCCTGTGAT DNA 2: ATCACAGGATGTATATATCTGACACGTGCCTGGAGACTATGGCCTTGACCCCTTGGCGGTTAAAACGCGGGGGACAGCGCGTACGTGCGTTTAAGCGGTGCTAGAGCTGTCTACGACCAATTGAGCGGCCTCGGCACCGGGATTCTCCAGGAT	0.782 log2 enrichment (bound/unbound, relative to Widom 601)	0.764 log2 enrichment (bound/unbound, relative to Widom 601)
104 (nucleosome, reconstituted with mouse histones H2A, H2B, H3.3 and H4) DNA 1: ATCCTGGAGAATCCCGGTGCCGAGGCCGCTCAATTGGTCGTAGACAGCTCTAGCACCGCTTAAACGCACGTACGCGCTGTCCCCCGCGTTTTAACCGCCAAGGGGATCAAGGCCAAGTCTCCAGGCACGTGTCAGATATATACATCCTGTGAT DNA 2: ATCACAGGATGTATATATCTGACACGTGCCTGGAGACTTGGCCTTGATCCCCTTGGCGGTTAAAACGCGGGGGACAGCGCGTACGTGCGTTTAAGCGGTGCTAGAGCTGTCTACGACCAATTGAGCGGCCTCGGCACCGGGATTCTCCAGGAT	1.03 log2 enrichment (bound/unbound, relative to Widom 601)	0.764 log2 enrichment (bound/unbound, relative to Widom 601)
106 (nucleosome, reconstituted with mouse histones H2A, H2B, H3.3 and H4) DNA 1: ATCCTGGAGAATCCCGGTGCCGAGGCCGCTCAATTGGTCGTAGACAGCTCTAGCACCGCTTAAACGCACGTACGCGCTGTCCCCCGCGTTTTAACCGCCAAGGGGATTTCAAGGCCATCTCCAGGCACGTGTCAGATATATACATCCTGTGAT DNA 2: ATCACAGGATGTATATATCTGACACGTGCCTGGAGATGGCCTTGAAATCCCCTTGGCGGTTAAAACGCGGGGGACAGCGCGTACGTGCGTTTAAGCGGTGCTAGAGCTGTCTACGACCAATTGAGCGGCCTCGGCACCGGGATTCTCCAGGAT	1.84 log2 enrichment (bound/unbound, relative to Widom 601)	1.23 log2 enrichment (bound/unbound, relative to Widom 601)
111 (nucleosome, reconstituted with mouse histones H2A, H2B, H3.3 and H4) DNA 1: ATCCTGGAGAATCCCGGTGCCGAGGCCGCTCAATTGGTCGTAGACAGCTCTAGCACCGCTTAAACGCACGTACGCGCTGTCCCCCGCGTTTTAACCGCCAAGGGGATTACTCCTCAAGGCCAAGGCACGTGTCAGATATATACATCCTGTGAT DNA 2: ATCACAGGATGTATATATCTGACACGTGCCTTGGCCTTGAGGAGTAATCCCCTTGGCGGTTAAAACGCGGGGGACAGCGCGTACGTGCGTTTAAGCGGTGCTAGAGCTGTCTACGACCAATTGAGCGGCCTCGGCACCGGGATTCTCCAGGAT	1.01 log2 enrichment (bound/unbound, relative to Widom 601)	1.02 log2 enrichment (bound/unbound, relative to Widom 601)
108 (nucleosome, reconstituted with mouse histones H2A, H2B, H3.3 and H4) DNA 1: ATCCTGGAGAATCCCGGTGCCGAGGCCGCTCAATTGGTCGTAGACAGCTCTAGCACCGCTTAAACGCACGTACGCGCTGTCCCCCGCGTTTTAACCGCCAAGGGGATTACTCAAGGCCATCCAGGCACGTGTCAGATATATACATCCTGTGAT DNA 2: ATCACAGGATGTATATATCTGACACGTGCCTGGATGGCCTTGAGTAATCCCCTTGGCGGTTAAAACGCGGGGGACAGCGCGTACGTGCGTTTAAGCGGTGCTAGAGCTGTCTACGACCAATTGAGCGGCCTCGGCACCGGGATTCTCCAGGAT	0.869 log2 enrichment (bound/unbound, relative to Widom 601)	0.815 log2 enrichment (bound/unbound, relative to Widom 601)
107 (nucleosome, reconstituted with mouse histones H2A, H2B, H3.3 and H4) DNA 1: ATCCTGGAGAATCCCGGTGCCGAGGCCGCTCAATTGGTCGTAGACAGCTCTAGCACCGCTTAAACGCACGTACGCGCTGTCCCCCGCGTTTTAACCGCCAAGGGGATTATCAAGGCCACTCCAGGCACGTGTCAGATATATACATCCTGTGAT DNA 2: ATCACAGGATGTATATATCTGACACGTGCCTGGAGTGGCCTTGATAATCCCCTTGGCGGTTAAAACGCGGGGGACAGCGCGTACGTGCGTTTAAGCGGTGCTAGAGCTGTCTACGACCAATTGAGCGGCCTCGGCACCGGGATTCTCCAGGAT	0.733 log2 enrichment (bound/unbound, relative to Widom 601)	0.834 log2 enrichment (bound/unbound, relative to Widom 601)
109 (nucleosome, reconstituted with mouse histones H2A, H2B, H3.3 and H4) DNA 1: ATCCTGGAGAATCCCGGTGCCGAGGCCGCTCAATTGGTCGTAGACAGCTCTAGCACCGCTTAAACGCACGTACGCGCTGTCCCCCGCGTTTTAACCGCCAAGGGGATTACTTCAAGGCCACCAGGCACGTGTCAGATATATACATCCTGTGAT DNA 2: ATCACAGGATGTATATATCTGACACGTGCCTGGTGGCCTTGAAGTAATCCCCTTGGCGGTTAAAACGCGGGGGACAGCGCGTACGTGCGTTTAAGCGGTGCTAGAGCTGTCTACGACCAATTGAGCGGCCTCGGCACCGGGATTCTCCAGGAT	0.938 log2 enrichment (bound/unbound, relative to Widom 601)	0.719 log2 enrichment (bound/unbound, relative to Widom 601)
112 (nucleosome, reconstituted with mouse histones H2A, H2B, H3.3 and H4) DNA 1: ATCCTGGAGAATCCCGGTGCCGAGGCCGCTCAATTGGTCGTAGACAGCTCTAGCACCGCTTAAACGCACGTACGCGCTGTCCCCCGCGTTTTAACCGCCAAGGGGATTACTCCCTCAAGGCCAGGCACGTGTCAGATATATACATCCTGTGAT DNA 2: ATCACAGGATGTATATATCTGACACGTGCCTGGCCTTGAGGGAGTAATCCCCTTGGCGGTTAAAACGCGGGGGACAGCGCGTACGTGCGTTTAAGCGGTGCTAGAGCTGTCTACGACCAATTGAGCGGCCTCGGCACCGGGATTCTCCAGGAT	0.87 log2 enrichment (bound/unbound, relative to Widom 601)	0.753 log2 enrichment (bound/unbound, relative to Widom 601)
12 (nucleosome, reconstituted with mouse histones H2A, H2B, H3.3 and H4) DNA 1: ATCCTGGAGAATCCTCAAGGCCAGGCCGCTCAATTGGTCGTAGACAGCTCTAGCACCGCTTAAACGCACGTACGCGCTGTCCCCCGCGTTTTAACCGCCAAGGGGATTACTCCCTAGTCTCCAGGCACGTGTCAGATATATACATCCTGTGAT DNA 2: ATCACAGGATGTATATATCTGACACGTGCCTGGAGACTAGGGAGTAATCCCCTTGGCGGTTAAAACGCGGGGGACAGCGCGTACGTGCGTTTAAGCGGTGCTAGAGCTGTCTACGACCAATTGAGCGGCCTGGCCTTGAGGATTCTCCAGGAT	4.6 log2 enrichment (bound/unbound, relative to Widom 601)	4.25 log2 enrichment (bound/unbound, relative to Widom 601)
13 (nucleosome, reconstituted with mouse histones H2A, H2B, H3.3 and H4) DNA 1: ATCCTGGAGAATCCCTCAAGGCCAGCCGCTCAATTGGTCGTAGACAGCTCTAGCACCGCTTAAACGCACGTACGCGCTGTCCCCCGCGTTTTAACCGCCAAGGGGATTACTCCCTAGTCTCCAGGCACGTGTCAGATATATACATCCTGTGAT DNA 2: ATCACAGGATGTATATATCTGACACGTGCCTGGAGACTAGGGAGTAATCCCCTTGGCGGTTAAAACGCGGGGGACAGCGCGTACGTGCGTTTAAGCGGTGCTAGAGCTGTCTACGACCAATTGAGCGGCTGGCCTTGAGGGATTCTCCAGGAT	4.51 log2 enrichment (bound/unbound, relative to Widom 601)	3.55 log2 enrichment (bound/unbound, relative to Widom 601)
110 (nucleosome, reconstituted with mouse histones H2A, H2B, H3.3 and H4) DNA 1: ATCCTGGAGAATCCCGGTGCCGAGGCCGCTCAATTGGTCGTAGACAGCTCTAGCACCGCTTAAACGCACGTACGCGCTGTCCCCCGCGTTTTAACCGCCAAGGGGATTACTCTCAAGGCCACAGGCACGTGTCAGATATATACATCCTGTGAT DNA 2: ATCACAGGATGTATATATCTGACACGTGCCTGTGGCCTTGAGAGTAATCCCCTTGGCGGTTAAAACGCGGGGGACAGCGCGTACGTGCGTTTAAGCGGTGCTAGAGCTGTCTACGACCAATTGAGCGGCCTCGGCACCGGGATTCTCCAGGAT	0.939 log2 enrichment (bound/unbound, relative to Widom 601)	0.962 log2 enrichment (bound/unbound, relative to Widom 601)
1 (nucleosome, reconstituted with mouse histones H2A, H2B, H3.3 and H4) DNA 1: ATCTCAAGGCCACCCGGTGCCGAGGCCGCTCAATTGGTCGTAGACAGCTCTAGCACCGCTTAAACGCACGTACGCGCTGTCCCCCGCGTTTTAACCGCCAAGGGGATTACTCCCTAGTCTCCAGGCACGTGTCAGATATATACATCCTGTGAT DNA 2: ATCACAGGATGTATATATCTGACACGTGCCTGGAGACTAGGGAGTAATCCCCTTGGCGGTTAAAACGCGGGGGACAGCGCGTACGTGCGTTTAAGCGGTGCTAGAGCTGTCTACGACCAATTGAGCGGCCTCGGCACCGGGTGGCCTTGAGAT	6.41 log2 enrichment (bound/unbound, relative to Widom 601)	5.85 log2 enrichment (bound/unbound, relative to Widom 601)
2 (nucleosome, reconstituted with mouse histones H2A, H2B, H3.3 and H4) DNA 1: ATCCTCAAGGCCACCGGTGCCGAGGCCGCTCAATTGGTCGTAGACAGCTCTAGCACCGCTTAAACGCACGTACGCGCTGTCCCCCGCGTTTTAACCGCCAAGGGGATTACTCCCTAGTCTCCAGGCACGTGTCAGATATATACATCCTGTGAT DNA 2: ATCACAGGATGTATATATCTGACACGTGCCTGGAGACTAGGGAGTAATCCCCTTGGCGGTTAAAACGCGGGGGACAGCGCGTACGTGCGTTTAAGCGGTGCTAGAGCTGTCTACGACCAATTGAGCGGCCTCGGCACCGGTGGCCTTGAGGAT	6.87 log2 enrichment (bound/unbound, relative to Widom 601)	5.51 log2 enrichment (bound/unbound, relative to Widom 601)
